{
  "source": "PubChem BioAssay (Tox21)",
  "note": "Values without a mark were called inactive. Active and inactive are the calls of the source. Calls follow the shape of the dose curve; as a rule, active = well fitted curve in the direction sought with a large enough effect in the repeat runs; inconclusive = weak or mixed curves; inactive = flat fitted curve, though single readings scatter.",
  "data": [
    {"test": "qHTS assay to test for compound auto fluorescence at 535 nm (green) in HepG2 cells (AID 720675); also: % is scaled to controls: 0 for no effect and ±100 for the full control effect", "settings": "green autofluorescence 485/535 nm, 1 h; series mostly up to 46 µM; fluorescence, % of fluorescein control: at the top concentration", "description": "National Center for Advancing Translational Sciences [NCATS]\nNIH Chemical Genomics Center [NCGC]\nU.S. Environmental Protection Agency [EPA]\nNational Institutes of Environmental Health Sciences [NIEHS]\nNational Toxicology Program [NTP]\nU.S. Food and Drug Administration [FDA]\nCompound auto fluorescence often interferes with screening of the compound library against various biological targets and signaling pathways. Some of these compounds may have fluorophoric properties. Such properties may interfere with the assay outputs resulting in false positives and/or negatives. To decrease such complications and ensure the compound activities are relevant in terms of biological response, the Tox21 10K compound library was screened for auto fluorescence.\nFrom the fluorophores used as reporter signals in our screening assays, the auto fluorescence equivalencies of compounds against three fluorophores have been evaluated: Triamterene, Fluorescein and Rose Bengal sodium for blue, green and red fluorescence, respectively. The fluorescence intensities were measured using Excitation/Emission wavelengths at 405/460nm, 485/535nm and 540/590nm for blue, green and red labels, respectively. This assay includes the green fluorescence data.\nTox21 Assay Protocol Summary:\n2,000 HepG2 cells in 5 uL of culture medium (MEM containing 10% FBS) per well were dispensed into black wall/clear bottom 1536-well plates using a Multidrop Combi Dispenser (ThermoFisher Scientific, Waltham, MA). The assay plates were incubated overnight at 37 C to allow cell attachment to the well bottom, followed by the transfer of 23 nL compound or DMSO vehicle by a pintool work station (Kalypsys , San Diego, CA). After the assay plates were incubated for 1 hr at 37 C and 5% CO2, fluorescence intensities in the assay plates were measured by an Envision (PerkinElmer, Shelton, CT) plate reader using three labels for measuring blue, green and red fluorescence at […] 460, 535 and 590 nm respectively.", "values": [
      {"molecule": "O.O.O.O=C([O-])C(O)C(O)C(=O)[O-].O=C([O-])C(O)C(O)C(=O)[O-].[K+].[K+].[Sb].[Sb]", "note": "(stereo not given)", "fluorescence, % of fluorescein control": "-0.157%"},
      {"molecule": "[2H]C([2H])([2H])[C@H](N)Cc1ccccc1", "fluorescence, % of fluorescein control": "0.0114%"},
      {"molecule": "O=C(CS(=O)C(c1ccccc1)c1ccccc1)NO", "note": "(stereo not given)", "fluorescence, % of fluorescein control": "-0.129%"},
      {"molecule": "CCC(=O)O[C@@](Cc1ccccc1)(c1ccccc1)[C@@H](C)CN(C)C", "fluorescence, % of fluorescein control": "-0.0641% [at 18.6 µM]"},
      {"molecule": "CN1CCCC(=C(c2cccs2)c2cccs2)C1", "fluorescence, % of fluorescein control": "0.17%"},
      {"molecule": "[S]=[Sb](=[S])[S][Sb](=[S])=[S]", "fluorescence, % of fluorescein control": "0.0007%"},
      {"molecule": "C[C@@H](N)C(=O)c1ccccc1", "fluorescence, % of fluorescein control": "0.12% [at 95.7 µM]"},
      {"molecule": "C[C@]12CC[C@H]3[C@@H](CCC4=C(O)C(=O)CC[C@@H]43)[C@@H]1CC[C@@H]2OC(=O)CCC1CCCC1", "fluorescence, % of fluorescein control": "-0.0153%"},
      {"molecule": "C=CCC1(C(C)CCC)C(=O)N=C(S)NC1=O", "note": "(stereo not given)", "fluorescence, % of fluorescein control": "0.0443%"},
      {"molecule": "CN1c2ccccc2C(NCCCCCCC(=O)O)c2ccc(Cl)cc2S1(=O)=O", "note": "(stereo not given)", "fluorescence, % of fluorescein control": "0.0439%"},
      {"molecule": "CCC1(CC)C(=O)NC(=O)N(C)C1=O", "fluorescence, % of fluorescein control": "-0.0663%"},
      {"molecule": "CN[C@@]1(c2ccccc2Cl)CCCCC1=O", "fluorescence, % of fluorescein control": "0.0255%"},
      {"molecule": "C[C@@H](CO)NC(=O)[C@@H]1C=C2c3cccc4[nH]cc(c34)C[C@H]2N(C)C1", "fluorescence, % of fluorescein control": "1.66%"},
      {"molecule": "O=S(=O)(O)c1cc(O)ccc1O", "Potency": "inactive"},
      {"molecule": "C[C@]12CCC(=O)C=C1C=C[C@@H]1[C@@H]2CC[C@@]2(C)[C@H]1CC[C@@]2(O)CCC(=O)O", "fluorescence, % of fluorescein control": "0.003% [at 18.6 µM]"},
      {"molecule": "CO[C@H]1[C@@H](O)C[C@H](O[C@H]2[C@@H](O)C[C@H](O[C@H]3[C@@H](O)C[C@H](O[C@H]4CC[C@@]5(C)[C@H](CC[C@@H]6[C@@H]5C[C@@H](O)[C@]5(C)[C@@H](C7=CC(=O)OC7)CC[C@]65O)C4)O[C@@H]3C)O[C@@H]2C)O[C@@H]1C", "fluorescence, % of fluorescein control": "0.0091%"},
      {"molecule": "CCCCCc1cc(O)c2c(c1)OC(C)(C)c1ccc(C)cc1-2", "fluorescence, % of fluorescein control": "0.0006%"},
      {"molecule": "O=c1ccc2cc(O[C@@H]3O[C@H](CO)[C@@H](O)[C@H](O)[C@H]3O)c(O)cc2o1", "fluorescence, % of fluorescein control": "-0.0341% [at 18.6 µM]"},
      {"molecule": "CN1C(=O)CC(=O)N(c2ccccc2)c2cc(Cl)ccc21", "fluorescence, % of fluorescein control": "0.0008%"},
      {"molecule": "CCC(N)Cc1c[nH]c2ccccc12", "note": "(stereo not given)", "Potency": "inactive"},
      {"molecule": "CCC(C)(S(=O)(=O)CC)S(=O)(=O)CC", "fluorescence, % of fluorescein control": "0.0041%"},
      {"molecule": "CNC1(c2ccccc2Cl)CCCCC1=O", "note": "(stereo not given)", "Potency": "inactive"},
      {"molecule": "O=C(O)CCCO", "fluorescence, % of fluorescein control": "0.0854% [at 95.7 µM]"},
      {"molecule": "c1ccc(C2(N3CCCC3)CCCCC2)cc1", "fluorescence, % of fluorescein control": "0.64%"},
      {"molecule": "CN1CSC(=S)N(C)C1", "Potency": "inactive"},
      {"molecule": "c1ccccc1", "fluorescence, % of fluorescein control": "0.0058% [at 91.3 µM]"},
      {"molecule": "CCOC(=O)C1(c2ccccc2)CCCN(C)CC1", "note": "(stereo not given)", "fluorescence, % of fluorescein control": "-0.127%"},
      {"molecule": "CN(C)CCCCCCN(C)C", "fluorescence, % of fluorescein control": "0.0867% [at 91.3 µM]"},
      {"molecule": "C[C@@H]1[C@H](O)[C@@H](C)/C=C/C=C/CC/C=C/C=C/C=C/C=C/[C@H](O[C@H]2O[C@@H](C)[C@H](O)[C@@H](N)[C@H]2O)CC2O[C@](O)(C[C@@H](O)[C@H](O)CC[C@@H](O)C[C@@H](O)C[C@@H](O)CC(=O)O[C@H]1C)C[C@H](O)[C@H]2C(=O)O", "fluorescence, % of fluorescein control": "-0.0249%"},
      {"molecule": "Cc1nnc2n1-c1sc(Br)cc1C(c1ccccc1Cl)=NC2", "fluorescence, % of fluorescein control": "0.268%"},
      {"molecule": "CCN(CC)/[N+]([O-])=N/O", "fluorescence, % of fluorescein control": "0.0177%"},
      {"molecule": "CNC(C)CC1CCCCC1", "note": "(stereo not given)", "fluorescence, % of fluorescein control": "0.141%"},
      {"molecule": "CCC1C(C)=NN=C(c2ccc(OC)c(OC)c2)c2cc(OC)c(OC)cc21", "note": "(stereo not given)", "fluorescence, % of fluorescein control": "-0.0881%"},
      {"molecule": "CN[C@]1(c2ccccc2Cl)CCCCC1=O", "fluorescence, % of fluorescein control": "-0.145%"},
      {"molecule": "CCCCCCC(=O)O[C@H]1CC[C@H]2[C@@H]3CC[C@H]4CC(=O)C=C(C)[C@]4(C)[C@H]3CC[C@]12C", "fluorescence, % of fluorescein control": "-0.0095%"},
      {"molecule": "CCC1(c2ccccc2)C(=O)NC(=O)N(C)C1=O", "note": "(stereo not given)", "fluorescence, % of fluorescein control": "0.0437%"},
      {"molecule": "Cc1ccc(O)cc1C", "Potency": "inactive"},
      {"molecule": "CCOC(=O)C(O)(c1ccc(Cl)cc1)c1ccc(Cl)cc1", "Potency": "inactive"},
      {"molecule": "C[C@@H](Cc1ccccc1)NCCC(c1ccccc1)c1ccccc1", "fluorescence, % of fluorescein control": "0.0015% [at 18.6 µM]"},
      {"molecule": "NCC(O)c1cccc(O)c1", "note": "(stereo not given)", "fluorescence, % of fluorescein control": "0.145%"}
    ]}
  ]
}
